The supplement of paper PMC12645437, “Orthogonal IMiD-Degron Pairs Induce Selective Protein Degradation in Cells” (ACS Chemical Biology, 2025)
Over roughly 8,300 sequences, “log2 fold change of degron read counts, EGFP-low vs EGFP+ sorted cells (limma voom), compound-induced degradation” has its median near -1.1; the highest 2% begin near 3.2. The full list was thinned out, with the highest values kept by preference.

Molecular target: T1, CRBN, Q96SW2
T1 chain: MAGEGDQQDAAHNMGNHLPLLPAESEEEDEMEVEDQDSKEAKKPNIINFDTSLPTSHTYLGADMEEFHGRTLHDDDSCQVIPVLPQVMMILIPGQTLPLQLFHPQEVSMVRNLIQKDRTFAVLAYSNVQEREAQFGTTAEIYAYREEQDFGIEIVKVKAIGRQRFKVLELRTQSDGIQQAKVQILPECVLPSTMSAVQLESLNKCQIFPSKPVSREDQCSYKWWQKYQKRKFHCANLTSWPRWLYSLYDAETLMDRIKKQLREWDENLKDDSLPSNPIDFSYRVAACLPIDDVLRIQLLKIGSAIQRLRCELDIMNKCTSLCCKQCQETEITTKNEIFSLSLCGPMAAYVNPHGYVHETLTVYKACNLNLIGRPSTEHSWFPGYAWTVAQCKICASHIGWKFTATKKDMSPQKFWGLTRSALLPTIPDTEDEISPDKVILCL
Experiment: log2 fold change of degron read counts, EGFP-low vs EGFP+ sorted cells (limma voom), compound-induced degradation; higher = more compound-induced degradation of the degron-EGFP fusion; degrons are variants of IKZF1/3 zinc finger 2; compound dose not given here
Settings: Jurkat, 18 h

[1] = compound: compound 19 (5-tert-butyl-thalidomide)
[2] = compound: compound 22 (5-morpholino-thalidomide)
[3] = compound: compound 33 (diphenyl IMiD analogue)
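Further: pooled lentiviral library of zinc finger degron-EGFP fusions in mCherry-positive Jurkat cells, FACS-sorted after compound exposure, with degron abundance counted by next-generation sequencing.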

Sequence | log2 fold change of degron read counts [1] | log2 fold change of degron read counts [2] | log2 fold change of degron read counts [3] | log2 fold change of degron read counts (compound: thalidomide)
FMCNVCGAQFTQKGNLLRHIKL [46F_47M_49N_50V_52G_53A_54Q_55F_67L_, Q9UKT9] | -1.96 | -1.18 | 1.65 | -0.484
FYCNVCGAEFTQKGNLLRHIKL [46F_47Y_49N_50V_52G_53A_54E_55F_67L_, Q9UKT9] | 0.141 | -0.307 | -0.204 | -1.92
FDCSVCGHGFTQKGNLLRHIKL [46F_47D_49S_50V_52G_53H_54G_55F_67L_, Q9UKT9] | -2.13 | -2.49 | -2.85 | -2.61
FICEICGHPFTQKGNLLRHIKL [46F_47I_49E_50I_52G_53H_54P_55F_67L_, Q9UKT9] | -2.2 | -1.74 | -1.09 | -0.749
FTCNQCGAFFTQKGNLLRHIKL [46F_47T_49N_50Q_52G_53A_54F_55F_67L_, Q9UKT9] | -2.21 | -2.47 | -2.04 | -1.89
FMCDQCGAMFTQKGNLLRHIKL [46F_47M_49D_50Q_52G_53A_54M_55F_67L_, Q9UKT9] | -2.85 | -3.27 | -1.88 | -2.89
FVCEICGRYFTQKGNLLRHIKL [46F_47V_49E_50I_52G_53R_54Y_55F_67L_, Q9UKT9] | -1.62 | -1.93 | -1.15 | -0.136
LECPICGFQCTQKGNLLRHIKL [46L_47E_49P_50I_52G_53F_54Q_55C_67L_, Q9UKT9] | -0.146 | -0.246 | 2.16 | 3.16
LACPICGFQCTQKGNLLRHIKL [46L_47A_49P_50I_52G_53F_54Q_55C_67L_, Q9UKT9] | 3.44 | 2.59 | 1.86 | 1.78
LGCPICGFQCTQKGNLLRHIKL [46L_47G_49P_50I_52G_53F_54Q_55C_67L_, Q9UKT9] | 3.74 | 2.31 | 1.15 | 1.18
LSCPICGFQCTQKGNLLRHIKL [46L_47S_49P_50I_52G_53F_54Q_55C_67L_, Q9UKT9] | 2.31 | 2.18 | 1.54 | 1.93
LHCPICGFQCTQKGNLLRHIKL [46L_47H_49P_50I_52G_53F_54Q_55C_67L_, Q9UKT9] | 2.57 | 2.67 | 2.36 | 1.96
LVCPICGFQCTQKGNLLRHIKL [46L_47V_49P_50I_52G_53F_54Q_55C_67L_, Q9UKT9] | 1.16 | 2.72 | 2.04 | 3.09
FCCPQCGAHFTQKGNLLRHIKL [46F_47C_49P_50Q_52G_53A_54H_55F_67L_, Q9UKT9] | -1.46 | -2.19 | -0.412 | -1.42
FKCNQCGHPFTQKGNLLRHIKL [46F_47K_49N_50Q_52G_53H_54P_55F_67L_, Q9UKT9] | -2.61 | -2.63 | -2.72 | -2.3
LKCEICGFTCTQKGNLLRHIKL [46L_47K_49E_50I_52G_53F_54T_55C_67L_, Q9UKT9] | -1 | -2.29 | -1.73 | 0.124
LWCEICGFTCTQKGNLLRHIKL [46L_47W_49E_50I_52G_53F_54T_55C_67L_, Q9UKT9] | 3.55 | 3.79 | 3.08 | 1.83
LQCEICGFTCTQKGNLLRHIKL [46L_47Q_49E_50I_52G_53F_54T_55C_67L_, Q9UKT9] | 1.59 | 2.54 | 2.34 | 3.65
LDCEICGFTCTQKGNLLRHIKL [46L_47D_49E_50I_52G_53F_54T_55C_67L_, Q9UKT9] | 0.0603 | -0.828 | -0.732 | 0.278
LYCEICGFTCTQKGNLLRHIKL [46L_47Y_49E_50I_52G_53F_54T_55C_67L_, Q9UKT9] | 3.57 | 3.51 | 3.19 | 2.25
LVCEICGFTCTQKGNLLRHIKL [46L_47V_49E_50I_52G_53F_54T_55C_67L_, Q9UKT9] | 1.83 | 2.47 | 2.5 | 3.21
LGCEICGFTCTQKGNLLRHIKL [46L_47G_49E_50I_52G_53F_54T_55C_67L_, Q9UKT9] | 2.28 | 2.37 | 0.519 | 0.415
LACEICGFTCTQKGNLLRHIKL [46L_47A_49E_50I_52G_53F_54T_55C_67L_, Q9UKT9] | 3.48 | 3.3 | 1.55 | 1.36
LTCEICGFTCTQKGNLLRHIKL [46L_47T_49E_50I_52G_53F_54T_55C_67L_, Q9UKT9] | 1.29 | 2.89 | 2.18 | 3.14
LMCEICGFTCTQKGNLLRHIKL [46L_47M_49E_50I_52G_53F_54T_55C_67L_, Q9UKT9] | 0.136 | 1.5 | 3.07 | 2.97
LCCEICGFTCTQKGNLLRHIKL [46L_47C_49E_50I_52G_53F_54T_55C_67L_, Q9UKT9] | 2.49 | 2.78 | 2.65 | 2.98
LSCEICGFTCTQKGNLLRHIKL [46L_47S_49E_50I_52G_53F_54T_55C_67L_, Q9UKT9] | 3.05 | 2.87 | 1.94 | 1.96
LLCEICGFTCTQKGNLLRHIKL [46L_47L_49E_50I_52G_53F_54T_55C_67L_, Q9UKT9] | 0.0109 | -0.207 | 1.27 | 2.65
